Data taken from ChEMBL document CHEMBL1961873, “Compounds: GSK PKIS; Assays: Nanosyn kinase panel” (2012).

Key:
[1] = test system: Epidermal growth factor receptor (Homo sapiens), P00533 [T790M]; details: at 1 µM
[2] = test system: Epidermal growth factor receptor (Homo sapiens), P00533 [L858R,T790M]; details: at 0.1 µM
[3] = test system: Epidermal growth factor receptor (Homo sapiens), P00533 [L858R,T790M]; details: at 1 µM
[4] = biological target: Ephrin type-A receptor 2 (Homo sapiens) (UniProt P29317); details: at 0.1 µM
[5] = biological target: Ephrin type-A receptor 2 (Homo sapiens) (UniProt P29317); details: at 1 µM
[6] = biological target: T1, Ephrin type-A receptor 3 (Homo sapiens) (UniProt P29320); details: at 0.1 µM
T1 sequence (whole entry): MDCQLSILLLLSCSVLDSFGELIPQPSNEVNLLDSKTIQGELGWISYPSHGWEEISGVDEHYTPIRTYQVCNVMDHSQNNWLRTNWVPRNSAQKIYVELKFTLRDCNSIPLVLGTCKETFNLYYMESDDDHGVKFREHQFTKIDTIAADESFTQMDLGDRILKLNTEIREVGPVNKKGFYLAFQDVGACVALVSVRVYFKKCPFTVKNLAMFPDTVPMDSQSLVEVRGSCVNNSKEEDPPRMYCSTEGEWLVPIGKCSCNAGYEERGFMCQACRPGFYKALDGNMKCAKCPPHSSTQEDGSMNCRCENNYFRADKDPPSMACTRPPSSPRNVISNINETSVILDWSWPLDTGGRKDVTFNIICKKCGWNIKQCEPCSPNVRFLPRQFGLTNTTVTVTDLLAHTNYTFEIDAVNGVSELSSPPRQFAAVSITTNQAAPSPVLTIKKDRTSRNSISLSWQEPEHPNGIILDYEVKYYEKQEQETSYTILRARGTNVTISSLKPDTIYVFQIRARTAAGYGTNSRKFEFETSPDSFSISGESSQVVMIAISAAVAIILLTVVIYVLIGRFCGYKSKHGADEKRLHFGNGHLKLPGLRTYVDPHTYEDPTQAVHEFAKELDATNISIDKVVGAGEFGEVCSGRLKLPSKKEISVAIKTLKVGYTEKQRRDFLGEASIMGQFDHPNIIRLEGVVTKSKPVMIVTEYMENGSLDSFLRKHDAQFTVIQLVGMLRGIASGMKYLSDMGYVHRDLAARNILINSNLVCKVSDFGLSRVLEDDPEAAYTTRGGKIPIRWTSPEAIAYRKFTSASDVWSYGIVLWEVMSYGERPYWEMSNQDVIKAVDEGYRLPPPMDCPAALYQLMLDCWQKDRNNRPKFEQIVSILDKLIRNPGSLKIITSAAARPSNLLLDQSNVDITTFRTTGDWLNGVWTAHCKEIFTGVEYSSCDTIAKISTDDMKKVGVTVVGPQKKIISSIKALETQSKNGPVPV

[7] = biological target: T1, Ephrin type-A receptor 3 (Homo sapiens); details: at 1 µM
[8] = biological target: Ephrin type-A receptor 4 (Homo sapiens) (UniProt P54764); details: at 0.1 µM
[9] = biological target: Ephrin type-A receptor 4 (Homo sapiens) (UniProt P54764); details: at 1 µM
[10] = biological target: T2, Ephrin type-B receptor 2 (Homo sapiens) (UniProt P29323); details: at 0.1 µM
T2 sequence (whole entry): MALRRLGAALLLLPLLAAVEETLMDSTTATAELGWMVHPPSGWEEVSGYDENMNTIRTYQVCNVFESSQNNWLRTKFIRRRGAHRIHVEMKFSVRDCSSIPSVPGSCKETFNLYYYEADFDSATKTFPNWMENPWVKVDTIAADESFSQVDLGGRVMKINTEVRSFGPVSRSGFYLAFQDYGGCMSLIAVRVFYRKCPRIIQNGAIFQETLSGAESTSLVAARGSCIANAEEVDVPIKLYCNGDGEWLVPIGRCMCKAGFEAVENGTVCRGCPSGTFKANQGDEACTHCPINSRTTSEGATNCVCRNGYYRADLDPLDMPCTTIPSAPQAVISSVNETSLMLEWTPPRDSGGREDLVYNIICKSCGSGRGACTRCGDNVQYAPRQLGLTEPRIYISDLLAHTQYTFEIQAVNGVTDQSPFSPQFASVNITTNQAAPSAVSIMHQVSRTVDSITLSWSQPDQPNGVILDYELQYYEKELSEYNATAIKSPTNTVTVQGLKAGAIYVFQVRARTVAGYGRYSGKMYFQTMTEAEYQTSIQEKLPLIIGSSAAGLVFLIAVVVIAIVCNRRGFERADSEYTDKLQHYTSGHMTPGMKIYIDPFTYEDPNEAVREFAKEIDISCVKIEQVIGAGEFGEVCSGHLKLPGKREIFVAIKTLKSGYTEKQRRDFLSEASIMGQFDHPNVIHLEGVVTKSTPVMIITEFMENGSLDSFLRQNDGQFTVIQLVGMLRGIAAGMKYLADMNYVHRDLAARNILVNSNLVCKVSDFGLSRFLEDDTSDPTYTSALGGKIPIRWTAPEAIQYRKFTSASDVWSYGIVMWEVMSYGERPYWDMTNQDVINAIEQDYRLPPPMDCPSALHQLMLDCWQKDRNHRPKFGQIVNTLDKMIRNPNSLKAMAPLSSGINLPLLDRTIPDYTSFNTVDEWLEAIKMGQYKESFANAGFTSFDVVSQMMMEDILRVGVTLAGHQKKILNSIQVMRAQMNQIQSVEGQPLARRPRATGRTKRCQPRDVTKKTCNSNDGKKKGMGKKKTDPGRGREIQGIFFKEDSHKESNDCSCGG

[11] = biological target: T2, Ephrin type-B receptor 2 (Homo sapiens); details: at 1 µM
[12] = biological target: T3, Ephrin type-B receptor 3 (Homo sapiens) (UniProt P54753); details: at 0.1 µM
T3 sequence (whole entry): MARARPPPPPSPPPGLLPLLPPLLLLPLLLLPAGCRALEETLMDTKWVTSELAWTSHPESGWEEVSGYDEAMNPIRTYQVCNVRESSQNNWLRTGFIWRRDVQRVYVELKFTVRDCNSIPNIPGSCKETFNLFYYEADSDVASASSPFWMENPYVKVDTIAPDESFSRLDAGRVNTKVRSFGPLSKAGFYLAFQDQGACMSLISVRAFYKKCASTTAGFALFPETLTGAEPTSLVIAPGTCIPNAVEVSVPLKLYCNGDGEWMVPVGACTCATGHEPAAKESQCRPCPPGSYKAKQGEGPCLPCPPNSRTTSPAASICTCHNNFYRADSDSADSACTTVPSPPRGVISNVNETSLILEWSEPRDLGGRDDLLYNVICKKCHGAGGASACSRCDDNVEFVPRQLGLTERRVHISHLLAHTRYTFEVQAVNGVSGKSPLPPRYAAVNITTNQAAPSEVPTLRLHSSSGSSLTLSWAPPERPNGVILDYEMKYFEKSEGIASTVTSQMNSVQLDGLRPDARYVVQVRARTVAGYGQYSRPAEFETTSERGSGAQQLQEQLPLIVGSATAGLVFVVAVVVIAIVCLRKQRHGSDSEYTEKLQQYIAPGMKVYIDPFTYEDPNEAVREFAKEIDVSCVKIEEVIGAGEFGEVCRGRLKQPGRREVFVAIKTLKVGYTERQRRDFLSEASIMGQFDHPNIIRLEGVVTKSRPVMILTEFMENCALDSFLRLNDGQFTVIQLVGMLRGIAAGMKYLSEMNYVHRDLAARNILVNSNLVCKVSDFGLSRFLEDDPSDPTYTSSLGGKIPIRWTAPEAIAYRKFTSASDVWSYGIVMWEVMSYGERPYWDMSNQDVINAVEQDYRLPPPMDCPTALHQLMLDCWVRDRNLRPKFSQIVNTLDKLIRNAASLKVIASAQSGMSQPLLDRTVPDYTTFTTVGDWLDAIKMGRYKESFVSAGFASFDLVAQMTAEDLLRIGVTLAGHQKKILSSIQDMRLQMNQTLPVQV

[13] = biological target: T3, Ephrin type-B receptor 3 (Homo sapiens); details: at 1 µM
[14] = biological target: T4, Ephrin type-B receptor 4 (Homo sapiens) (UniProt P54760); details: at 0.1 µM
T4 sequence (whole entry): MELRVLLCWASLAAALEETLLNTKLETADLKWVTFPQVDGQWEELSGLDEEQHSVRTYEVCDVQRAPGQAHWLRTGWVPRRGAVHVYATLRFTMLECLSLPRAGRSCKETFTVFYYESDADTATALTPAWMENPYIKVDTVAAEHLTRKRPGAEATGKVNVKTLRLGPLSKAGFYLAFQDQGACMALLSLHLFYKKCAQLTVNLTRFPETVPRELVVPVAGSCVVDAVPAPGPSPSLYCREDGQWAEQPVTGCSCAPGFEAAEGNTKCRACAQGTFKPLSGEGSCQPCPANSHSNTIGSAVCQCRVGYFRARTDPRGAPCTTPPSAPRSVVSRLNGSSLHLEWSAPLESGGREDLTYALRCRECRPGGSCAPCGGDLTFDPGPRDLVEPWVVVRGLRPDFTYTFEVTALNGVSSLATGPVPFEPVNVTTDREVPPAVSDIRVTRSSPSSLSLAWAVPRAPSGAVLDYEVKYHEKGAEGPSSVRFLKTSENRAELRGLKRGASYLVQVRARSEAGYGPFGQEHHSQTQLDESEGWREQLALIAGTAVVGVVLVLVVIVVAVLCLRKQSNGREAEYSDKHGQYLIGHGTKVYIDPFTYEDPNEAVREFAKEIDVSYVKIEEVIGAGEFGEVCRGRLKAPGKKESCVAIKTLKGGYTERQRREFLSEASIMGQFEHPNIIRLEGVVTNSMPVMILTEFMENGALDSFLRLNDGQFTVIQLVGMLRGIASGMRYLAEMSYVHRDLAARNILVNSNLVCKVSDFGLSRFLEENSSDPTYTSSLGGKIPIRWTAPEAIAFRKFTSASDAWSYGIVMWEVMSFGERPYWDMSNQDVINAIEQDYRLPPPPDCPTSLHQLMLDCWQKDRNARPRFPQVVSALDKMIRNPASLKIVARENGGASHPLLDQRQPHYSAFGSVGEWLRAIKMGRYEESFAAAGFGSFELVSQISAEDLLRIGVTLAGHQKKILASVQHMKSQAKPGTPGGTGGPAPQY

[15] = biological target: T4, Ephrin type-B receptor 4 (Homo sapiens); details: at 1 µM
[16] = biological target: Receptor tyrosine-protein kinase erbB-2 (Homo sapiens) (UniProt P04626); details: at 0.1 µM
[17] = biological target: Receptor tyrosine-protein kinase erbB-2 (Homo sapiens) (UniProt P04626); details: at 1 µM
[18] = biological target: Receptor tyrosine-protein kinase erbB-4 (Homo sapiens) (UniProt Q15303); details: at 0.1 µM
[19] = biological target: Receptor tyrosine-protein kinase erbB-4 (Homo sapiens) (UniProt Q15303); details: at 1 µM
[20] = biological target: Tyrosine-protein kinase Fer (Homo sapiens) (UniProt P16591); details: at 0.1 µM;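 further: reported figures are averaged percent inhibition of FER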
Tyrosine-protein kinase Fer (Homo sapiens), sequence (P16591 whole entry, looked up): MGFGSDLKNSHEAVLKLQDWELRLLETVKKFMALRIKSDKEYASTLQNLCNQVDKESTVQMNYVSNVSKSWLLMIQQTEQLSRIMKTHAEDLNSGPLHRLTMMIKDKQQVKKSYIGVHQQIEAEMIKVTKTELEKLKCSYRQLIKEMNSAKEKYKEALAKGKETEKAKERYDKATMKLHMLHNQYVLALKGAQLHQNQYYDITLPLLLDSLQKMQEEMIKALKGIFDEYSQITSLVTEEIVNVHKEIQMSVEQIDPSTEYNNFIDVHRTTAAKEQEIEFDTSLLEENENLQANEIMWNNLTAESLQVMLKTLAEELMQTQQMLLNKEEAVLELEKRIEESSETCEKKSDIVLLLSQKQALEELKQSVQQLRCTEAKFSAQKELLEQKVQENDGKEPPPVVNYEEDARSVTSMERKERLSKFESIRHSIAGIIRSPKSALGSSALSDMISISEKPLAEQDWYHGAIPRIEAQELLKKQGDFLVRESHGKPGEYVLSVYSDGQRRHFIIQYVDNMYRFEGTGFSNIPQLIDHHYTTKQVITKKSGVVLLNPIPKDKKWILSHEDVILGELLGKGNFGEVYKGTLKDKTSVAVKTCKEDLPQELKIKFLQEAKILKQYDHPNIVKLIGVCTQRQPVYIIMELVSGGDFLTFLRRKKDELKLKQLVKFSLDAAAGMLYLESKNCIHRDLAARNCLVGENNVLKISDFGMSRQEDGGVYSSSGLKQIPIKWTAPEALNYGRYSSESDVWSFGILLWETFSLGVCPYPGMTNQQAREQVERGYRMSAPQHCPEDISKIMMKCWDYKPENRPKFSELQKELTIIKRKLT

Epidermal growth factor receptor (Homo sapiens), P00533 [T790M], sequence (P00533 whole entry T790M): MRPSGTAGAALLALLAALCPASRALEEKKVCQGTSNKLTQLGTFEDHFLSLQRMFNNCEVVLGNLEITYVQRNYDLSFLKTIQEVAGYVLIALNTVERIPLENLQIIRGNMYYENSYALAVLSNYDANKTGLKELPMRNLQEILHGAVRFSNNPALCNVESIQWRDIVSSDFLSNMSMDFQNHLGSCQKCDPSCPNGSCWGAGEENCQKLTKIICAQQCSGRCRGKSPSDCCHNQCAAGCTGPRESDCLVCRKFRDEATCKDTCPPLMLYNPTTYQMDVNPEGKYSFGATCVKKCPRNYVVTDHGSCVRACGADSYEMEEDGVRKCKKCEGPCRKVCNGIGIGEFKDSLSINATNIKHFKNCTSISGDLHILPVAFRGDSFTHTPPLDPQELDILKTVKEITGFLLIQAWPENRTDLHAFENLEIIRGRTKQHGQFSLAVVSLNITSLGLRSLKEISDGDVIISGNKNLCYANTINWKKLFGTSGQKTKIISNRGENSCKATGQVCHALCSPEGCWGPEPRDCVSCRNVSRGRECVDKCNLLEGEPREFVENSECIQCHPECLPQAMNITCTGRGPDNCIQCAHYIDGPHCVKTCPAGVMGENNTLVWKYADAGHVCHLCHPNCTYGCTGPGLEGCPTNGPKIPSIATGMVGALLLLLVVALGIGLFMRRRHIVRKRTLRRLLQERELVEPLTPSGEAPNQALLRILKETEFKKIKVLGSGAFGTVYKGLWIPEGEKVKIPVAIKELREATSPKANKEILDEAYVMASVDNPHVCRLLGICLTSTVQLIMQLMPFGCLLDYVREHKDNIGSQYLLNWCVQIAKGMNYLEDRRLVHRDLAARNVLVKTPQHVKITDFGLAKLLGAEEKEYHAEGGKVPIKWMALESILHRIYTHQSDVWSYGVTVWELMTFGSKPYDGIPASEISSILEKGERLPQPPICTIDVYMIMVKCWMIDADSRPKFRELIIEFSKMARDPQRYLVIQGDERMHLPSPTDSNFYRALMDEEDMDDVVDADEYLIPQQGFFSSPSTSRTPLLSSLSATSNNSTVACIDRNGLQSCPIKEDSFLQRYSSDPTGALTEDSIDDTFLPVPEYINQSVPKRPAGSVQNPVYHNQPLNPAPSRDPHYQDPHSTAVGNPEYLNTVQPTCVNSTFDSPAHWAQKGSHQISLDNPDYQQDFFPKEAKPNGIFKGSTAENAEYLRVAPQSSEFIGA
Receptor tyrosine-protein kinase erbB-2 (Homo sapiens), sequence (P04626 whole entry): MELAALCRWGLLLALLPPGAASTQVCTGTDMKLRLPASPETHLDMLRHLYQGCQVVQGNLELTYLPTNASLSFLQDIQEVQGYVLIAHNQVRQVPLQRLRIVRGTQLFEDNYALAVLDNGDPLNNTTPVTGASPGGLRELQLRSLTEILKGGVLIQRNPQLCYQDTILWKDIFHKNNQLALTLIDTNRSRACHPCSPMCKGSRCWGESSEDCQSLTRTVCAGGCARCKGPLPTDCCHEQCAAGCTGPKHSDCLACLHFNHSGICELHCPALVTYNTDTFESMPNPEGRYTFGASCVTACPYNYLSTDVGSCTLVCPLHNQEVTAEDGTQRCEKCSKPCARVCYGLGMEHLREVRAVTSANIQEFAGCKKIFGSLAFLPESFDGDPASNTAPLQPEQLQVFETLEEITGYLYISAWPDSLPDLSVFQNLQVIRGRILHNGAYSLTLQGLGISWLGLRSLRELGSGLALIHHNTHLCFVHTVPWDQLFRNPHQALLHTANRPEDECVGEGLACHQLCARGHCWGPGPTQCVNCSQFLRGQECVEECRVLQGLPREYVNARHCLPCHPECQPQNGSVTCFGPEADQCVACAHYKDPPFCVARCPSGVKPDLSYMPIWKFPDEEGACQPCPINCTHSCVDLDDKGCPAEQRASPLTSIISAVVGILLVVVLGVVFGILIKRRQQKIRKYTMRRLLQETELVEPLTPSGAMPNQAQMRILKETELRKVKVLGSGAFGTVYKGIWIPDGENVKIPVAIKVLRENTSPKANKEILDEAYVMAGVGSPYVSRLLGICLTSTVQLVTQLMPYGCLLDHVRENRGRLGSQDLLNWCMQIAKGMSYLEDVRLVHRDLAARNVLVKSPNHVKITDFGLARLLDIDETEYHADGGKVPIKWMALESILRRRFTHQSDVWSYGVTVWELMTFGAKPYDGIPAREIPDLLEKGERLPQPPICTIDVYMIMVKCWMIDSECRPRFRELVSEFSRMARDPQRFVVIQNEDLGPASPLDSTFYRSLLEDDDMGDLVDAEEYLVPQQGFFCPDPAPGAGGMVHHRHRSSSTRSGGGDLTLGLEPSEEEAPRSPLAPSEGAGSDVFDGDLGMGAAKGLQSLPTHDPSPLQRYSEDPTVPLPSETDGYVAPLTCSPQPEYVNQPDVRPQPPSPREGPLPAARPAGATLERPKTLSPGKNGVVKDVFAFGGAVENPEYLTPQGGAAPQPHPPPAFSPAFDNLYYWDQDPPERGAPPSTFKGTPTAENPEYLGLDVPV
Ephrin type-A receptor 2 (Homo sapiens), sequence (P29317 whole entry): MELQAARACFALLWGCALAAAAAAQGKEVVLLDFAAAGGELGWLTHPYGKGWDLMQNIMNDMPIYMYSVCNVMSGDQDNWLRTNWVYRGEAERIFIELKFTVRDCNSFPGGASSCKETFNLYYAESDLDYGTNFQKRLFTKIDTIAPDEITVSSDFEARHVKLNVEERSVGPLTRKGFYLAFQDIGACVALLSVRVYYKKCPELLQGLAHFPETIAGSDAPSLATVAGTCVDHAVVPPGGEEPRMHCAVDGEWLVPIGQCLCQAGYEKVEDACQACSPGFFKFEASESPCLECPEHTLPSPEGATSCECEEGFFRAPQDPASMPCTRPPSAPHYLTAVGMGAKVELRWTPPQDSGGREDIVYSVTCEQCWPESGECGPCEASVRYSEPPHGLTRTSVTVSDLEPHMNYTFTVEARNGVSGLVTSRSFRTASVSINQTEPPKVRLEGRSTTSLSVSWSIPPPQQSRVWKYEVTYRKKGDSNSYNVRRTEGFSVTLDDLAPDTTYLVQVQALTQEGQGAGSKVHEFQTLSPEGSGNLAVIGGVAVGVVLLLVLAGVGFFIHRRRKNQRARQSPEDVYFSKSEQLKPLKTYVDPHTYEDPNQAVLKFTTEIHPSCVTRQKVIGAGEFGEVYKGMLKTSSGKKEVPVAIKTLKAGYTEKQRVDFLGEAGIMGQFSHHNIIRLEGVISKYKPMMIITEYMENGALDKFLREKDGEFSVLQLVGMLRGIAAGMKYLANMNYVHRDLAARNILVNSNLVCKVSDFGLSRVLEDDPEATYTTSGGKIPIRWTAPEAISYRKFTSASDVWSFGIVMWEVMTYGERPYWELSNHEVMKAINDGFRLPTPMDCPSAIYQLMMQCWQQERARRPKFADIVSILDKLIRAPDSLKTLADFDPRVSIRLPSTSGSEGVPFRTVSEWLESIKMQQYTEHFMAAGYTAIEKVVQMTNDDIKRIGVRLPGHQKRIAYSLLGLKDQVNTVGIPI

Row | Structure (SMILES) | inhibition [1] | inhibition [2] | inhibition [3] | inhibition [4] | inhibition [5] | inhibition [6] | inhibition [7] | inhibition [8] | inhibition [9] | inhibition [10] | inhibition [11] | inhibition [12] | inhibition [13] | inhibition [14] | inhibition [15] | inhibition [16] | inhibition [17] | inhibition [18] | inhibition [19] | inhibition [20]
1 | NC(=O)c1ccc2c(-c3ccnc(NCCCO)n3)c(-c3ccc(F)cc3)nn2c1 | 2.72% | 4.41% | 6.91% | 2.54% | 7.54% | 5.24% | 7.21% | 11.8% | 29.7% | 9.21% | 40.3% | 4.52% | 4.65% | 4.6% | 11.4% | 2.1% | 3.13% | 16.8% | 39% | 6.31%
2 | COc1c(C(N)=O)cc(-c2ccc(Cl)cc2)cc1-c1ccc(S(N)(=O)=O)cc1 | 3.77% | -1.73% | 0.63% | 1.79% | 1.53% | 3.06% | 4.11% | 8.42% | 10.1% | 8.67% | 8.13% | 1.93% | 4.65% | 5.71% | 3.61% | 1.74% | 4.75% | 7.58% | 12.9% | 0.34%
3 | O=C(O[C@H]1CN[C@H](C#Cc2cc3ncnc(Nc4ccc5c(ccn5Cc5cc(F)ccc5F)c4)c3s2)C1)N1CCOCC1 | 50.3% | 4.66% | 9.08% | 0.75% | 0.06% | 4.84% | 4.4% | 6.87% | 3.19% | 5.25% | 4.17% | 6.61% | 5.15% | 2.46% | 3.04% | 9.01% | 40.9% | 86.9% | 86.3% | 1.31%
